FAK inh: inhibitors of human focal adhesion kinase. inhibition, %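 (tested at 7 µM)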. actives 0.84% (n = 97,000). biochemical FAK kinase activity assay. Q05397; in the data active = inhibition above about 19%;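 also: 0% = DMSO and 100% = reference compound high control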
MRP resist rev: reverses drug resistance mediated by MRP; H69AR cells + 2 uM doxorubicin, CellTiter-Glo, 72 h; differential viability (reversal), % at 10 µM; actives 0.04% (n = 85,000);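 active = viability drop by adding the cancer drug above about 55%, with treated viability meeting a 40% cutoff, limit read from the data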;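 also: viability without doxorubicin minus viability with 2 µM doxorubicin for each compound; larger differential means the compound sensitizes cells more to doxorubicin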
CD11b adhes enh: increases human CD11b/CD18 adhesion to fibrinogen; P05107+P11215; K562 CD11b/CD18 adhesion to fibrinogen, ATPlite luminescence; activation, % at 10 µM; actives 0.07% (n = 93,000); AID 1499;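 active = 10 µM primary screen giving 50% or more activity, confirmed by 40% or more on retest at that dose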
Target sequence (P05107 whole entry, looked up, other chains not shown): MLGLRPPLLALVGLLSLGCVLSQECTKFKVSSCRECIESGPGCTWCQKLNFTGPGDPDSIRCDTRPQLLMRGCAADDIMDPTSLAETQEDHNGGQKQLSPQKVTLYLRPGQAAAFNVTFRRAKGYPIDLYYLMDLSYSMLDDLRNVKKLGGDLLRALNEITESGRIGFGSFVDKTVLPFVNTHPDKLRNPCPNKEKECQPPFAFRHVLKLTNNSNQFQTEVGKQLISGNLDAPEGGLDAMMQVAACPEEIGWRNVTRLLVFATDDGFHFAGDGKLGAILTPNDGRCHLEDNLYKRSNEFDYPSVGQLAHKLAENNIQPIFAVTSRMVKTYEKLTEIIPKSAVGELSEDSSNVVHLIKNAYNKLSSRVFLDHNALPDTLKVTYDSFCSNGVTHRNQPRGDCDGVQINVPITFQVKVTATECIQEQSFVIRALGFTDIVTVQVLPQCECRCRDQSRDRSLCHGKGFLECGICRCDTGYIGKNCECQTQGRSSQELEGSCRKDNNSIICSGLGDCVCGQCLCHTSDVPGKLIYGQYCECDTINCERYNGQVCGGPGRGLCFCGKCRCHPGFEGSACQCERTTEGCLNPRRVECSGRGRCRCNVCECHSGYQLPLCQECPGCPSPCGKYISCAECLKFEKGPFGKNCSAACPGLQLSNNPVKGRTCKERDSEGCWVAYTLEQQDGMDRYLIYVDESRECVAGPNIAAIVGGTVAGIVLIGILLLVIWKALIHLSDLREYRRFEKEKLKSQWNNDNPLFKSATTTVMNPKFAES
Mac1 fbg inh: CD11b/CD18-fibrinogen binding inhibition; inhibition, % at 10 µM; AID 1497; actives 0.54% (n = 93,000); K562 CD11b/CD18 adhesion to fibrinogen, ATPlite luminescence; Mn2+ added to activate the integrin; P05107+P11215;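 active = primary inhibition of 50% or more at 10 µM, then 40% or more on retest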
Phagocyt inh: inhibitors of macrophage phagocytosis; J774A.1 macrophage IgG-bead phagocytosis, imaging; inhibition, % at 5 µM; actives 0.07% (n = 110,000); AID 1029;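 active = inhibition above the mean of the plate negative controls plus 5 SD, cut at about 13% in these data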;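 also: phagocytic index as fraction of beads internalized from green versus red external bead signal; plate controls were DMSO negative control for no effect and cytochalasin-D positive control for full effect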
MRP1 act: activates MRP-1; viability increase, % at 10 µM; AID 799; actives 0.61% (n = 140,000); H69AR cells + doxorubicin, viability rescue, CellTiter-Glo;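 active = viability gain under doxorubicin at or above a set limit, the compound median plus 3 SD, cut at about 4.7% in these data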;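 also: MRP-1 overexpressing cells given doxorubicin 25 µM after compound pretreatment; 18-22 h compound pretreatment then 72 h with doxorubicin before readout; 0% = doxorubicin-only wells and 100% = vehicle-treated cells without doxorubicin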
* marks the source's active call; other numbers are inactive results; / = not tested or not shown; [ ] = another dose, or the depositor's remark. Rows were chosen to be rich in hits. Some 1.5% of all compounds tested hit in one or more screens of this group.

SMILES	FAK inh	MRP resist rev	CD11b adhes enh	Mac1 fbg inh	Phagocyt inh	MRP1 act
CCOC(=O)c1cc(-c2ccccc2)sc1NC(=O)C(C)Sc1nnc(N)s1 (centres undefined)	/	/	/	/	-14	11*
O=C(NCc1ccco1)c1sc(=S)n2c1[nH]c(=O)c1ccccc12	-5	2	-10	96*	1	-4
CCC(C)[C@H](NC(=O)NC(C)C)C(=O)O (some centres undefined)	/	/	/	/	-3	-1
Cc1ccc(OCc2nnc(SCc3nc4ccccc4[nH]3)n2Cc2ccco2)cc1	3	-5	-8	69	-4	3
Cc1cccc(N2CCN(C(=O)c3cc4c(=O)n(C)c5ccccc5c4n3C)CC2)c1C	0	14	0	1	-1	0
O=C1c2cccc3c(O)ccc(c23)C(=O)N1Cc1ccccc1	1	/	-3	66*	-2	0
CCC(Sc1nc2ccccc2[nH]1)C(=O)Nc1cc(C)on1 (centres undefined)	/	-18	-1	-3	2	-3
Cc1nc(=O)c(-c2ccccc2)c(C)n1-c1cccc(C(=O)O)c1	2	-4	-3	0	0	6.0*
CCC1=NC(c2ccccc2OC)N(O)C1(C)C (centres undefined)	-1	11	-5	-5	0	0
Cc1nn(-c2ccccc2)c(NC(=O)c2cccs2)c(-c2ccccc2)c1=O	/	/	/	/	0	-2
COC(=O)/C(=C\C(=O)c1ccccc1)Nc1cccc(C(F)(F)F)c1	-4	/	-2	-2	-2	-4
CCCCc1nnc(NC(=O)CSc2nc(=O)cc(N)n2-c2cccc(C)c2)s1	-2	-7	0	2	0	6.0*
CCC(Sc1nc(-c2ccccc2)c(C#N)c(=O)[nH]1)C(=O)Nc1cc(C)on1 (centres undefined)	/	-5	-2	-23	0	11*
CN1C(=O)c2cccc3c(S(=O)(=O)Nc4ccccn4)ccc1c23	10	9	/	/	/	-4
O=C(Cn1c(COc2ccccc2)nc2ccccc21)Nc1cc(Cl)ccc1Cl	/	/	/	/	-11	-3
O=C1Nc2ccccc2CCC1Sc1nnc(-c2ccc(Cl)cc2)s1 (centres undefined)	3	26	/	/	/	6.6*
CC(/C=C1\SC(=S)N(CCCC(=O)Nc2ccc(C(=O)O)cc2)C1=O)=C\c1ccccc1	/	/	/	/	-7	13*
O=C(CCN1C(=O)/C(=C/C=C/c2ccccc2)SC1=S)Nc1cccnc1	/	/	/	/	/	0
O=C(Cc1sc(Nc2ccccc2)nc1-c1ccccc1)NCc1ccccc1	/	/	-2	11	7	-4
CCOc1cc(/C=C2\SC(=Nc3ccccc3)N(c3ccccc3)C2=O)ccc1OCC(=O)O	/	/	/	/	0	5.9*
O=C(CSc1ccccc1)Nc1nnc(COc2ccc(Cl)cc2)s1	/	/	/	/	-4	7.1*
O=C(Nc1nc(-c2ccccc2)cs1)c1ccc(Br)o1	0	/	/	/	/	6.9*
COc1ccc(NC(=O)COC(=O)c2c3c(nc4ccccc24)CCCC3)cc1Cl	4	/	-6	21	/	5.3*
CO[C@@H]1O[C@@H]2COC(c3ccccc3)O[C@@H]2[C@@H](OC)[C@@H]1O (some centres undefined)	0	2	/	/	/	-3
O=C(CSc1nnc2ccccn12)Nc1cccc(S(=O)(=O)N2CCOCC2)c1	/	/	1	-1	-21	0
SMILES	FAK inh	MRP resist rev	CD11b adhes enh	Mac1 fbg inh	Phagocyt inh	MRP1 act
COC(=O)c1cc(CSc2nc3ccc(C)cc3[nH]2)oc1C	0	7	-8	52*	-1	/
O=C(O)c1ccc(CSc2ncn[nH]2)cc1	-1	21	0	-2	-1	-2
O=C(COc1ccc(Cl)cc1Cl)NNC(=S)Nc1ccc(F)cc1	3	/	-3	10	1	-3
O=C(NC(=S)NCc1ccccc1)c1ccccc1F	1	/	-2	-1	0	-3
CC(=O)NC(=S)Nc1ccc(NC(=O)COc2ccc(Cl)cc2Cl)cc1	-1	/	53*	12	/	0
CCc1cc(C(=O)Cc2nc3ccccc3[nH]2)c(O)cc1O	-1	-3	-2	1	-1	-1
CN1CCN(C(=S)c2ccc(-c3cccc(Cl)c3Cl)o2)CC1	/	/	/	/	-5	0
O=C(Nc1cc(C(F)(F)F)ccc1Cl)C(Sc1nnc(-c2cccs2)o1)c1ccccc1 (centres undefined)	/	/	-8	100*	-14	-4
Cn1c(=O)n(C)c2cc(NC(=O)CCl)ccc21	-5	0	-4	-24	0	-7
Cc1c(OCC(=O)OC(C)(C)C)ccc2c3c(c(=O)oc12)CCC3	-2	-10	-5	-5	-1	5.1*
O=c1oc2ccccc2cc1-c1csc(NN=C2CCCCC2)n1	1	/	/	/	/	0
CNC[C@H](O)c1ccc(O)c(O)c1	/	/	/	/	/	7.1*
CC[n+]1c(/C=C2/C=C(C)CC(C)(C)C2)sc2ccc(OC)cc21	0	/	/	/	/	-5
O=C(c1ccccn1)N1N=C2/C(=C/c3ccccc3)CCCC2C1c1ccccc1 (centres undefined)	/	/	/	/	0	-2
O=C(O)CC1SC(=Nc2ccccc2)N(c2ccccc2)C1=O (centres undefined)	/	-5	-6	-7	-1	-2
CCCn1c(CNc2ccc(Br)cc2)nc2ccccc21	10	16	-3	62*	0	-1
CC(C)c1cc(CN2CCN(CCC#N)CC2)cc(C(C)C)c1O	4	-11	/	/	/	-2
Cc1ccc(S(=O)(=O)N/N=C\c2cn(-c3ccccc3)nc2-c2ccccc2)cc1	-6	/	/	/	/	6.2*
O=C(Cn1c(COc2ccccc2)nc2ccccc21)Nc1cc(Cl)cc(Cl)c1	/	/	/	/	-8	-3
O=C(c1ccc(CS(=O)(=O)c2ccc(Br)cc2)o1)N1CCN(C2CCCCC2)CC1	2	74*	4	-4	0	-2
Cc1noc(/C=C/N(C)C)c1S(=O)(=O)N1CCCC(C(=O)NCc2ccc(F)cc2)C1 (centres undefined)	-2	8	-14	5	/	12*
COC(=O)c1ccc(-n2c(C)nc(=O)c(-c3ccccc3)c2C)cc1	-10	12	-5	-16	-1	4
Cc1ccc(Cl)cc1N1CCN(C(=O)c2cc3c(=O)n(C)c4ccccc4c3n2C)CC1	1	-1	-7	86*	0	1
CNC(=S)Nc1ccc(C23CC4CC(CC(C4)C2)C3)cc1	/	/	3	8	-16	5.2*
Cc1ccc(CC2S/C(=C(/C#N)C(=O)NCc3ccco3)N(c3ccccc3)C2=O)cc1 (centres undefined)	-3	-33	-7	-9	-1	6.6*
SMILES	FAK inh	MRP resist rev	CD11b adhes enh	Mac1 fbg inh	Phagocyt inh	MRP1 act
S=C(NC1CCCCC1)N(CCc1ccccc1)CCc1ccccc1	/	/	-4	12	71*[artifact]	-1
Cn1cc(Br)c(C(=O)NNC(=O)c2ccc(Cl)cc2)n1	/	/	/	/	-2	6.4*
Cc1cc(C)n2nc(C(=O)Nc3nnc(C4CC4)s3)nc2n1	2	8	-3	13	1	5.2*
O=C(CCc1nc2cccnc2n1Cc1ccccc1)NCCc1ccc(Cl)cc1	3	-6	2	-10	-2	-2
Cc1nn(C(C)C(=O)O)c2ccccc12 (centres undefined)	-1	-2	-2	-26	1	0
Cc1cc(C(=O)COC(=O)c2ccc3c(c2)OCO3)c(C)n1Cc1cccs1	0	4	-3	17	-1	5.6*
COc1ccc(-c2cc3nc(C)cc(N4CC(C)CC(C)C4)n3n2)cc1 (centres undefined)	-1	7	/	/	/	5.1*
O=C(CSC1=NCCS1)Nc1ccnc2ccccc12	/	-3	-10	100*	-1	-2

Screening data as filed in PubChem BioAssay.
